Screening data as filed in PubChem.
Hits are enriched below; roughly 8.3% of the tested compounds scored in any of these assays.
FMDV inh: High Throughput Screening for Foot and Mouth Disease Virus Antivirals. hit rate 1.2% among 410,000. Potency, µM (titrated, usually from 57.9 µM), inactives show at the highest dose activity change, negative = inhibition, hits mostly inhibitors. FMDV antiviral cell-based qHTS; calls by dose curve; tested in HEK293T cells; note: read-out not given here; potency is the fitted concentration of half-maximal effect; nearly all actives have a fitted effect of over 45% in size
LASV entry inh: qHTS for Inhibitors of binding or entry into cells for Lassa Virus; Lassa virus pseudotype entry inhibition, cell reporter; Potency, µM (titrated, usually from 37.9 µM), for inactives: at the top dose activity change, negative = inhibition, usual class: inhibitors; hit rate 1.2% among 300,000; AID 540256, 2011; calls by dose curve; tested in HEK293 cells; note: potency is the fitted concentration of half-maximal effect; nearly all actives have a fitted effect of over 50% in size
MARV entry inh: qHTS for inhibitors of binding or entry into cells for Marburg Virus; Potency, µM (series often up to 37.8 µM), without a hit: top-dose activity change, negative = inhibition, hits mostly inhibitors; Marburg virus pseudotyped entry inhibition, cell reporter; hit rate 1.8% among 300,000; calls by dose curve; tested in HEK293 cells; note: potency is the fitted concentration of half-maximal effect
Giardia FBPA inh: qHTS Assay for Inhibitors of Fructose-1,6-bisphosphate Aldolase from Giardia Lamblia; AID 2451, 2010; A8B2U2; purified Giardia FBPA; Potency, µM (doses to about 59.6 µM), without a hit: at the top dose activity, negative = inhibition, actives largely listed as inhibitors; hit rate 0.71% among 290,000; note: potency is the fitted concentration of half-maximal effect; nearly all actives have a fitted effect of over 55% in size
Target sequence (A8B2U2 whole entry, looked up): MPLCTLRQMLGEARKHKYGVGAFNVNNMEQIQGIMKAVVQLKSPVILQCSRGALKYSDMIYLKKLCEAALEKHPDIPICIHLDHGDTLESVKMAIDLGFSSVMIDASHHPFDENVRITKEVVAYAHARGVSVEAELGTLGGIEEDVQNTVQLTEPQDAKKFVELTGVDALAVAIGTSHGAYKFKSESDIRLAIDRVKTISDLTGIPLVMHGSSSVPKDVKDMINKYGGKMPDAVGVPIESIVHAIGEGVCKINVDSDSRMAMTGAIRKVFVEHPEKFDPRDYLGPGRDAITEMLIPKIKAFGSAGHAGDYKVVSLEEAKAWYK
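Giardia FBPA (40 nM reagent) was preincubated 10 min at RT with compound (up to 57.5 uM final), then substrate plus GAPDH/TPI/NAD/arsenate coupling system with diaphorase/resazurin was added; resorufin fluorescence (525/598 nm) was read after 20 min.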
HCMV antiviral: qHTS Assay for inhibitors of the human cytomegalovirus (HCMV) | HFF cells, HCMV-luciferase reporter, 72 h; hits give low values | activity change, negative = inhibition, % at 57.5 µM | hit rate 4.5% among 410,000; in the data active = activity change below about -60%; inconclusive = no clear call, values can overlap the other calls; inactive = above about -39%
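After 16 h attachment at 37C, HFF cells received test compound and HCMV-luciferase (1 PFU/cell); reporter luminescence read 72 h later, data normalized against buffer-only and known inhibitor Salinomycin.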
HCV inhibitor: qHTS Assay for Inhibitors of Hepatitis C Virus (HCV). Huh7.5.1 HCVcc-Cre infection, luciferase reporter, 44 h. Potency, µM (series often up to 41.8 µM), without a hit: top-dose activity change, negative = inhibition, hits mostly inhibitors. hit rate 3.4% among 340,000; note: potency is the fitted concentration of half-maximal effect
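HCVcc-Cre virus at an moi near 0.5 was added right after compound to cells cultured 4 h from seeding (1,000 cells/well). Luciferase activity was determined 44 h later, 15 min after substrate addition at RT.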
An asterisk follows results filed as active; ? = inconclusive; nt = no result shown; [ ] = dose if it differs, or a comment. Unless noted, calls come from the whole dose curve; as a rule, active = well fitted curve in the direction sought with a large enough effect; inconclusive = small, poorly fitted or top-dose-only effect, or another doubt; inactive = no such curve, though single readings can be large; an effect the other way counts as inactive or inconclusive. % is set by controls: 0 for no effect and ±100 for the full control effect.

SMILES | FMDV inh | LASV entry inh | MARV entry inh | Giardia FBPA inh | HCMV antiviral | HCV inhibitor
Cc1ccc(S(=O)(=O)N(C)C[C@@H]2Oc3ccc(NS(=O)(=O)c4ccccc4)cc3CC(=O)N([C@@H](C)CO)C[C@H]2C)cc1 | -6% | nt | nt | nt | -15 | 0.56µM*
Cc1ccc(C)c(Nc2nc3nonc3nc2Nc2cccc(C)c2C)c1 | ? | ? | ? | nt | -101* | nt
N#Cc1ccc(CN2CCC3(CC2)CCN(C(=O)c2cccc(F)c2)CC3)cc1 | -20% | nt | nt | 6% | nt | nt
CC(=O)Nc1ccc(C(=O)Nc2ccc3c(c2)N(C2CCCC2)C(=O)c2ccccc2S3)cc1 | ? | 6.3µM* | nt | nt | -83* | nt
Oc1c(Cl)cc(Cl)cc1/C=N/NC(=S)NC1CC2C=CC1C2 (centres undefined) | -24% | ? | ? | 29% | -68* | ?
CSc1ccc(C(=O)C2CCCN(C(=O)CCc3c(C)nn(C)c3C)C2)cc1 (centres undefined) | ? | ? | ? | nt | -63* | ?
O=C(Nc1ccc(-c2nc3cccnc3s2)cc1)c1ccc(Br)o1 | 13% | nt | nt | 3% | -91* | 11µM*
Cn1c(N)c(C(=O)CSc2nn(-c3ccccc3)c(=S)s2)c(=O)n(C)c1=O | 25µM* | ? | ? | nt | ? | 10µM*
OC(CN1CCNCC1)Cn1c2ccc(Br)cc2c2cc(Br)ccc21 (centres undefined) | ? | nt | nt | -16% | nt | nt
CCCCCCCCCCCCCCCCCC(=O)OC(CC(=O)O)C[N+](C)(C)C (centres undefined) | nt | -8% | ? | 0% | nt | nt
O=S(=O)(Cc1cc(Cl)nc(-c2ccncc2)n1)c1ccccc1 | -8% | -7% | ? | -1% | -66* | ?
CCOc1ccc(/C=N/Nc2ccccn2)cc1OC | 19% | -12% | 24%[46.1 µM] | 0% | 59 | -22%
COC(=O)Cn1c(=O)c2c(nc3n2CCCN3CCc2ccccc2)n(C)c1=O | 1% | -1%[46.1 µM] | 5%[46.1 µM] | 6% | -64* | -1%
CN1CCN(c2ncc3nc(-c4cn(C)c5ccccc45)c(=O)n(CCC#N)c3n2)CC1 | -12% | nt | nt | -26% | nt | nt
CCCCCCCCCCCCCC(=O)O[C@@H]1[C@@H](C)[C@@]2(O)[C@@H](C=C(CO)C[C@@]3(O)C(=O)C(C)=C[C@@H]23)C2C(C)(C)[C@@]21OC(C)=O (some centres undefined) | nt | 6.5µM* | 22µM* | -14% | nt | nt
COc1cc(C)ccc1OCCSc1nc2ccc(NC(=O)c3ccccc3F)cc2s1 | -16% | 5%[46.1 µM] | ? | nt | -3 | nt
Brc1ccc(OCc2ccccc2)c(CNCc2ccncc2)c1 | ? | ? | -23% | ? | -29 | 10µM*
O=C(N/N=C/c1ccccn1)c1ccccc1 | -23% | ? | ? | 9% | 30 | 8%
CC(C)CN1CC[C@@]2(CCCN(C(=O)c3ccco3)C2)C1 | -4% | nt | nt | -11% | nt | nt
CCC(/C=C/C(C)C1CCC2C3CC=C4CC(O)CC[C@@]4(C)C3CC[C@@]12C)C(C)C (some centres undefined) | -9% | nt | nt | 0% | nt | nt
O=C1NC(=NCc2ccccc2)S/C1=C/c1ccc(O)cc1 | 70% | ? | ? | 12% | -62* | ?
O=C(COc1ccccc1)N/N=C/c1ccc([N+](=O)[O-])o1 | 8% | nt | nt | -8% | -71* | 3%
Nc1c2c(nc3sc4c(c13)CCCC4)-c1ccccc1CC2 | -42% | 11µM* | 7.1µM* | -11% | ? | ?
O=C(Nc1ccccc1)c1ccc(Br)c(S(=O)(=O)N2CCCCC2)c1 | 14µM* | ? | nt | nt | 0 | nt
Cc1oc(-c2ccc(Cl)cc2)nc1Cn1c(=O)cc(C)c2c(C)nn(-c3ccccc3)c21 | -9% | -1%[46.1 µM] | nt | nt | 9 | nt
SMILES | FMDV inh | LASV entry inh | MARV entry inh | Giardia FBPA inh | HCMV antiviral | HCV inhibitor
COc1ccc(-c2noc(C3CCCN(C(=O)Nc4ccccc4F)C3)n2)cc1 (centres undefined) | 10% | ? | ? | -4% | -13 | ?
N#CCCn1c(=O)c(-c2cc(F)cc(F)c2)nc2cnc(OCc3ccccc3)nc21 | -21% | nt | nt | -2% | nt | nt
CCC(C(=O)NCCC(C)C)n1ccc2cc(S(=O)(=O)N3CCCCC3)ccc21 (centres undefined) | -10% | nt | nt | -6% | nt | 10µM*
Cn1c(CNc2nc3ccccc3n2CCN2CCCCC2)nc2ccccc21 | -11% | -6% | 2.8µM* | -6% | 51 | ?
O=C(COc1ccc(Cl)cc1)Nc1ccc(N2CCN(C(=O)c3ccco3)CC2)cc1 | nt | ? | ? | -3% | -86* | 10µM*
O=C(Nc1cccc(C(F)(F)F)c1)c1cccn(Cc2ccc3c(c2)OC(F)(F)O3)c1=O | -24% | 7% | ? | -8% | -16 | 1%
COc1cccc([C@H]2Oc3ccc(OC)cc3C(=NOC[C@@H](O)COCc3ccco3)[C@H]2O)c1 | nt | nt | 14%[14.2 µM] | nt | nt | nt
Fc1ccc(-c2cc3nc(-c4ccccc4)cc(N4CCN(CCN5CCOCC5)CC4)n3n2)cc1 | -17% | -13% | ? | 6% | -71* | 10µM*
COc1cccc(CN2C(=O)NC(C)(C3CCN(Cc4cc(Cl)ccc4O)CC3)C2=O)c1OC (centres undefined) | -24% | nt | nt | nt | nt | nt
Nc1nnc(SCC(=O)NNC(=O)c2ccc(Cl)cc2)s1 | -29% | nt | nt | nt | -73* | 19%
O=C(O)C1CC=CCC1C(=O)Nc1ccc(S(=O)(=O)N2CCCc3ccccc32)cc1 (centres undefined) | -10% | 3.3µM* | 2.1µM* | 29% | -76* | 13%
Cc1ccc(CNC(=O)COCc2cc(-c3ccc4c(c3)OCO4)on2)cc1 | -16% | ? | nt | nt | -25 | nt
COc1cc2c(cc1NC(=O)CCCN1C(=O)CCC1=O)oc1ccccc12 | 29% | 14% | 8% | -1% | 25 | 11µM*
Cc1cc(C)c(NS(=O)(=O)c2cc(-c3cnc(C4CC4)o3)ccc2C)c(C)c1 | 11% | -17%[46.1 µM] | nt | nt | -13 | nt
CCn1nc(C)cc1C(=O)Sc1ccc(Cl)cc1Cl | ? | 15% | 2%[46.1 µM] | 3% | -108* | 3%
COc1ccccc1OCc1ccc(C(=O)NC(C)(C)C)o1 | ? | -4% | -8% | 0% | 16 | ?
C=C1CCN(C(C)C(=O)OCc2ccc(C)cc2)S(=O)(=O)c2ccccc21 (centres undefined) | nt | nt | nt | -1% | nt | nt
CC1(C)COCN1S(=O)(=O)c1ccc(C(=O)Nc2nnc(-c3ccc(Cl)s3)o2)cc1 | ? | ? | 6.3µM* | ? | nt | 2µM*
CCC(=O)Nc1ccc2nc(SCCOc3ccccc3)sc2c1 | -4% | -15%[46.1 µM] | ? | nt | -63* | nt
CC1(C(=O)NCCc2c[nH]c3ccccc23)CCN1Cc1ccccc1OC(F)F (centres undefined) | -26% | nt | nt | nt | -96* | nt
Cn1c(CNC(=O)CSc2nc(-c3ccccc3F)nc3cc(=O)[nH]n23)nc2ccccc21 | -15% | 10%[46.1 µM] | nt | nt | 6 | nt
CCNC(=O)c1c(NC(=O)c2nc(S(=O)(=O)CC)ncc2Cl)sc2c1CCCC2 | ? | 7.9µM* | 2%[46.1 µM] | nt | -101* | nt
